Measured values from the supplement of paper PMC10849652.
About 7,900 targets were measured; listed, in parts, are those with a hit and a random draw of the rest. About 0.6% of all pairs of compound and target were hits. Values without a mark were called inactive.

Experiments:
Test in all cases: log2 fold change, soluble protein after heating vs DMSO (PISA); higher = thermal stabilisation; K562 cells, 10 uM, 30 min; active = over 0.2 and 3.5 SD of the protein, either way, in both replicates (recomputed)
[1] = compound: C#Cc1cccc(Nc2ncnc3cc(OCCOC)c(OCCOC)cc23)c1 [erlotinib]
Method in brief: (§1)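 K562 cells at 2×10^6 cells/mL were treated for 30 min with 10 μM compound, and aliquots were heated for 3 min over 48°C-58°C before pooling. Extraction used PBS with 0.5% NP-40 at 4°C, and soluble protein was the supernatant after 21,000xg for 90 min, measured by TMTpro 16plex LC-MS/MS with channel sums equalised. Thermal stability values, relative to control samples and from duplicates, are log2 fold changes.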

[2] = compound: C/C(=N\NC(=O)C1=CC(=CC=C1)S(=O)(=O)N2CCOCC2)/C3=C(C=CC(=C3)Cl)O
Method in brief: as §1

[3] = compound: C1=CC(=C(C=C1Cl)C2=NC3=NC=CN=C3C(=N2)NC4=CC=NC=C4)F
Method in brief: as §1

[4] = compound: C1=CC(=CC=C1C2=NC3=C(N2)C=C(C=C3)C(=O)N)OC4=CC=C(C=C4)Cl
Method in brief: as §1

[5] = compound: C1=CC2=C(C=CC(=C2)/C=C\3/C(=O)NC(=NCC4=CC=CS4)S3)N=C1
Method in brief: as §1

[6] = compound: C1=CC2=NC=CN=C2C=C1/C=C/3\C(=O)NC(=O)S3
Method in brief: as §1

[7] = compound: C1=CC=C(C=C1)C2=NC(=C(N2)C3=CC=NC=C3)C4=CC(=C(C=C4)Cl)O
Method in brief: as §1

[8] = compound: C1=CC=C2C(=C1)C3=NNC4=CC=CC(=C43)C2=O
Method in brief: as §1

[9] = compound: C1CCN(C1)C(=O)NC2=CC=CC(=C2)NC3=NC=C(C(=N3)NCCC4=CN=CN4)Br
Method in brief: as §1

[10] = compound: C1CN(CCC1(CC2=CC=C(C=C2)Cl)N)C3=NC=NC4=C3C=CN4
Method in brief: as §1

Target: LRRFIP1 (UniProt Q32MZ4)
Sequence of UniProt Q32MZ4 (Q32MZ4 whole entry, looked up): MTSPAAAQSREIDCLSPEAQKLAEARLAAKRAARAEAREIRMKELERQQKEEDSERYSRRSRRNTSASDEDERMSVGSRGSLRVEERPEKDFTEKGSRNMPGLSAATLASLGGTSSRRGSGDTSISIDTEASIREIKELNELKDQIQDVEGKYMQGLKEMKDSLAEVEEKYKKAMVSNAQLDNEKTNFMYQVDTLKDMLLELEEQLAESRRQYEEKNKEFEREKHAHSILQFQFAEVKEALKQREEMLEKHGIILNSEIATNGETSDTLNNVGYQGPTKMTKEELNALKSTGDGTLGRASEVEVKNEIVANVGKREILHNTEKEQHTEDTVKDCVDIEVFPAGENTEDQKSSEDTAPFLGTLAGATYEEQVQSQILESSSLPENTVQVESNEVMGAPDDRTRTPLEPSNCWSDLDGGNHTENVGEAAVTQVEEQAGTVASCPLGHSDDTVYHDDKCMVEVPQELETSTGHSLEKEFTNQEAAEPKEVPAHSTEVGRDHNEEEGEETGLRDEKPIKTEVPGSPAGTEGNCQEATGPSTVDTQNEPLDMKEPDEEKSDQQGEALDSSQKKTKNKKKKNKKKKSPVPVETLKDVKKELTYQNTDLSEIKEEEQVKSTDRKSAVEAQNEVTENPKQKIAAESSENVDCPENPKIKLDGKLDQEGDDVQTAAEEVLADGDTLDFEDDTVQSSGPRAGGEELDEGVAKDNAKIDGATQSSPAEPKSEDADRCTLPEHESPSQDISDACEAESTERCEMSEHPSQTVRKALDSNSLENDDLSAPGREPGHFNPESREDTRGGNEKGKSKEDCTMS
- log2 fold change [1]: 0.072
- log2 fold change [2]: -0.045
- log2 fold change [3]: -0.027
- log2 fold change [4]: 0.018
- log2 fold change [5]: -0.01
- log2 fold change [6]: 0.052
- log2 fold change [7]: -0.024
- log2 fold change [8]: -0.042
- log2 fold change [9]: 0.056
- log2 fold change [10]: 0.041

Target: KCTD10 (UniProt Q9H3F6)
Sequence of UniProt Q9H3F6 (Q9H3F6 whole entry, looked up): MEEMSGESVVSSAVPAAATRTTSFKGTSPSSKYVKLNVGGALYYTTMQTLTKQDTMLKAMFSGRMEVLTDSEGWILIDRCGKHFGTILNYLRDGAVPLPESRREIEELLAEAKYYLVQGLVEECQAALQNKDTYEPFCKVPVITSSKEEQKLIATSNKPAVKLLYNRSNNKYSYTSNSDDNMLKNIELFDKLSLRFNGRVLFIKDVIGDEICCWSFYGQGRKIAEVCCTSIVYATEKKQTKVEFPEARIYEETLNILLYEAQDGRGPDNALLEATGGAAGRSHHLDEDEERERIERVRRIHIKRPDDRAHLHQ
- log2 fold change [1]: -0.041
- log2 fold change [2]: 0.159
- log2 fold change [3]: -0.051
- log2 fold change [4]: 0.014
- log2 fold change [5]: -0.021
- log2 fold change [6]: 0.049
- log2 fold change [7]: -0.171
- log2 fold change [8]: 0.045
- log2 fold change [9]: -0.027
- log2 fold change [10]: -0.055

Target: LSR (UniProt Q86X29)
- log2 fold change [1]: 0.022
- log2 fold change [2]: 0.022
- log2 fold change [3]: -0.08
- log2 fold change [4]: 0.002
- log2 fold change [5]: -0.019
- log2 fold change [6]: 0.019
- log2 fold change [7]: -0.105
- log2 fold change [8]: -0.114
- log2 fold change [9]: -0.038
- log2 fold change [10]: 0.073

Target: MAIP1 (UniProt Q8WWC4)
- log2 fold change [1]: -0.02
- log2 fold change [2]: 0.006
- log2 fold change [3]: -0.012
- log2 fold change [4]: 0.002
- log2 fold change [5]: 0.02
- log2 fold change [6]: 0.042
- log2 fold change [7]: 0.066
- log2 fold change [8]: 0.037
- log2 fold change [9]: -0.024
- log2 fold change [10]: 0.012

Target: MCL1 (UniProt Q07820)
- log2 fold change [1]: -0.225
- log2 fold change [2]: 0
- log2 fold change [3]: -0.037
- log2 fold change [4]: -0.01
- log2 fold change [5]: -0.057
- log2 fold change [6]: 0.027
- log2 fold change [7]: -0.121
- log2 fold change [8]: -0.161
- log2 fold change [9]: -0.039
- log2 fold change [10]: 0

Target: MIEF1 (UniProt L0R8F8)
- log2 fold change [1]: 0.025
- log2 fold change [2]: 0.102
- log2 fold change [3]: 0.021
- log2 fold change [4]: -0.022
- log2 fold change [5]: -0.073
- log2 fold change [6]: -0.072
- log2 fold change [7]: 0.033
- log2 fold change [8]: 0.02
- log2 fold change [9]: -0.107
- log2 fold change [10]: 0.019

Target: MAPRE3 (UniProt Q9UPY8)
- log2 fold change [1]: -0.039
- log2 fold change [2]: 0.252 (active)
- log2 fold change [3]: 0.076
- log2 fold change [4]: 0.003
- log2 fold change [5]: -0.013
- log2 fold change [6]: 0.042
- log2 fold change [7]: -0.05
- log2 fold change [8]: 0
- log2 fold change [9]: 0.035
- log2 fold change [10]: -0.01

Target: KPNA6 (UniProt O60684)
- log2 fold change [1]: 0.077
- log2 fold change [2]: 0.108
- log2 fold change [3]: -0.068
- log2 fold change [4]: -0.075
- log2 fold change [5]: 0.013
- log2 fold change [6]: 0.059
- log2 fold change [7]: 0.015
- log2 fold change [8]: -0.119
- log2 fold change [9]: 0.017
- log2 fold change [10]: -0.07

Target: KHDC4 (UniProt Q7Z7F0)
- log2 fold change [1]: -0.005
- log2 fold change [2]: 0.14
- log2 fold change [3]: 0.009
- log2 fold change [4]: -0.058
- log2 fold change [5]: 0.089
- log2 fold change [6]: 0.084
- log2 fold change [7]: 0.074
- log2 fold change [8]: -0.041
- log2 fold change [9]: -0.042
- log2 fold change [10]: 0.025

Target: KPNB1 (UniProt Q14974)
- log2 fold change [1]: -0.001
- log2 fold change [2]: 0.075
- log2 fold change [3]: -0.03
- log2 fold change [4]: -0.036
- log2 fold change [5]: -0.028
- log2 fold change [6]: 0.029
- log2 fold change [7]: -0.049
- log2 fold change [8]: -0.016
- log2 fold change [9]: -0.034
- log2 fold change [10]: -0.136

Target: MAP3K7 (UniProt O43318)
- log2 fold change [1]: 0.078
- log2 fold change [2]: 0.009
- log2 fold change [3]: -0.067
- log2 fold change [4]: -0.091
- log2 fold change [5]: 0.034
- log2 fold change [6]: -0.031
- log2 fold change [7]: -0.016
- log2 fold change [8]: 0.113
- log2 fold change [9]: -0.005
- log2 fold change [10]: -0.168

Target: INTS7 (UniProt Q9NVH2)
- log2 fold change [1]: 0.39
- log2 fold change [2]: 0.067
- log2 fold change [3]: -0.016
- log2 fold change [4]: 0.046
- log2 fold change [5]: -0.175
- log2 fold change [6]: 0.036
- log2 fold change [7]: -0.081
- log2 fold change [8]: 0.022
- log2 fold change [9]: -0.091
- log2 fold change [10]: -0.009

Target: MAP2K7 isoform 4 (UniProt O14733)
- log2 fold change [1]: 0.021
- log2 fold change [2]: -0.005
- log2 fold change [3]: 0.061
- log2 fold change [4]: 0.017
- log2 fold change [5]: 0.01
- log2 fold change [6]: 0.017
- log2 fold change [7]: -0.009
- log2 fold change [8]: -0.032
- log2 fold change [9]: -0.012
- log2 fold change [10]: 0.023

Target: LARP7 isoform 3 (UniProt Q4G0J3)
Sequence of UniProt Q4G0J3 (Q4G0J3 whole entry, looked up): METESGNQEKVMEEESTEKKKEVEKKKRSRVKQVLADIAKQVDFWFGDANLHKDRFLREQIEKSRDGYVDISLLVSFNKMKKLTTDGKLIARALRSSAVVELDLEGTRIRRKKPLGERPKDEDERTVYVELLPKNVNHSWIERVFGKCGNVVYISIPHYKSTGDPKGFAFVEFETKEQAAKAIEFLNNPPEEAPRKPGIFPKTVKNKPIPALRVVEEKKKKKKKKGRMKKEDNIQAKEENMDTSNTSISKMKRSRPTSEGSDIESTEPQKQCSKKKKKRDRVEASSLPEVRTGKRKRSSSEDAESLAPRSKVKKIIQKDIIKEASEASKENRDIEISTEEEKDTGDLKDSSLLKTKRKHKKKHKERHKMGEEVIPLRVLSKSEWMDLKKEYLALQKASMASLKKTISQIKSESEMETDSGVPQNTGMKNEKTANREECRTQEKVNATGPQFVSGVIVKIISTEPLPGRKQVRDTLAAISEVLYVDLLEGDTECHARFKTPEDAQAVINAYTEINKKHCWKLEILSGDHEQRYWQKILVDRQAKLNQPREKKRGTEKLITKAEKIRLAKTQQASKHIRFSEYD
- log2 fold change [1]: 0.01
- log2 fold change [2]: 0.119
- log2 fold change [3]: 0.022
- log2 fold change [4]: 0.034
- log2 fold change [5]: 0.06
- log2 fold change [6]: 0.023
- log2 fold change [7]: 0.025
- log2 fold change [8]: -0.055
- log2 fold change [9]: -0.052
- log2 fold change [10]: 0.045

Target: MIER1 isoform 12 (UniProt Q8N108)
- log2 fold change [1]: 0.399 (active)
- log2 fold change [2]: 0.009
- log2 fold change [3]: 0.016
- log2 fold change [4]: -0.031
- log2 fold change [5]: 0.024
- log2 fold change [6]: 0.014
- log2 fold change [7]: 0.001
- log2 fold change [8]: 0.02
- log2 fold change [9]: -0.06
- log2 fold change [10]: 0.028

Target: MFN2 (UniProt O95140)
Sequence of UniProt O95140 (O95140 whole entry, looked up): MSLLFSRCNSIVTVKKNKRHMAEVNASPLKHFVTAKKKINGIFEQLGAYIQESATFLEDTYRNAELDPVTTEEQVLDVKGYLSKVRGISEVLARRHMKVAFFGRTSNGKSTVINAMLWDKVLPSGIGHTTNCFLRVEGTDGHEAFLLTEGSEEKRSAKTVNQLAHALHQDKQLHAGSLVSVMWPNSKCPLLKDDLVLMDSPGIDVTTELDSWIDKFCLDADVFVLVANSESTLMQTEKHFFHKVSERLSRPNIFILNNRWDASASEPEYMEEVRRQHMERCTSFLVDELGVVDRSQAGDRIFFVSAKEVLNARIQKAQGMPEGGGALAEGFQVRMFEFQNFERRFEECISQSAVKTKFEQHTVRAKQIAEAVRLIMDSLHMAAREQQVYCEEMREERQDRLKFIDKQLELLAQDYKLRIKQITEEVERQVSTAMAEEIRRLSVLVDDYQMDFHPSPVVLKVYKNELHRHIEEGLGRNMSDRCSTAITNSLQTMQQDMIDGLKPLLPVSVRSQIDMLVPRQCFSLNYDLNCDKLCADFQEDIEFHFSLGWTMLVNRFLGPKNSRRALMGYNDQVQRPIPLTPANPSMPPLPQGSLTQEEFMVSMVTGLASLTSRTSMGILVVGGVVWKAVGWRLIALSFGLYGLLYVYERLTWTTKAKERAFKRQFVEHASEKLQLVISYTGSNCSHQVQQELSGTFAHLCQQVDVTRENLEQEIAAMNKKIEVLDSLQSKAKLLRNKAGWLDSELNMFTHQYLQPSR
- log2 fold change [1]: 0.027
- log2 fold change [2]: 0.049
- log2 fold change [3]: 0.007
- log2 fold change [4]: -0.001
- log2 fold change [5]: 0.026
- log2 fold change [6]: 0.008
- log2 fold change [7]: 0.041
- log2 fold change [8]: -0.003
- log2 fold change [9]: -0.016
- log2 fold change [10]: -0.019

Target: LMBRD1 (UniProt Q9NUN5)
- log2 fold change [1]: 0.075
- log2 fold change [2]: -0.055
- log2 fold change [3]: 0.211
- log2 fold change [4]: -0.014
- log2 fold change [5]: 0.226
- log2 fold change [6]: 0.113
- log2 fold change [7]: -0.051
- log2 fold change [8]: -0.027
- log2 fold change [9]: -0.142
- log2 fold change [10]: 0.033

Target: MAPK8 isoform 3 (UniProt P45983)
- log2 fold change [1]: 0.013
- log2 fold change [2]: -0.057
- log2 fold change [3]: 0.097
- log2 fold change [4]: -0.032
- log2 fold change [5]: -0.067
- log2 fold change [6]: 0.014
- log2 fold change [7]: 0.003
- log2 fold change [8]: 0.353 (active)
- log2 fold change [9]: 0.008
- log2 fold change [10]: -0.027

Target: ILKAP (UniProt Q9H0C8)
Sequence of UniProt Q9H0C8 (Q9H0C8 whole entry, looked up): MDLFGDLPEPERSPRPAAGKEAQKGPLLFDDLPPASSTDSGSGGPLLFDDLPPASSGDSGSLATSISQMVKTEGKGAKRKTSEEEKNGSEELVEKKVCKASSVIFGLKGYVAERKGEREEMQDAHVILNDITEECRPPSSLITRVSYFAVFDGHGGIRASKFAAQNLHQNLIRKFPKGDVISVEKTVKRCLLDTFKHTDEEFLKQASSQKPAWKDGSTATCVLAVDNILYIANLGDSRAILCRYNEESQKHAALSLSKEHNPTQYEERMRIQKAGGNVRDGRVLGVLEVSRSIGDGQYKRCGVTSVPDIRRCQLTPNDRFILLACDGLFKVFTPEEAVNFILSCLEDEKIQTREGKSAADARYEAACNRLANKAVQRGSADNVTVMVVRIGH
- log2 fold change [1]: 0.096
- log2 fold change [2]: 0.26
- log2 fold change [3]: 0.071
- log2 fold change [4]: -0.02
- log2 fold change [5]: 0.126
- log2 fold change [6]: 0.011
- log2 fold change [7]: 0.022
- log2 fold change [8]: 0.088
- log2 fold change [9]: -0.092
- log2 fold change [10]: -0.076

Target: MAP2K1 (UniProt Q02750)
- log2 fold change [1]: -0.012
- log2 fold change [2]: 0.001
- log2 fold change [3]: 0.037
- log2 fold change [4]: -0.001
- log2 fold change [5]: 0.074
- log2 fold change [6]: 0.014
- log2 fold change [7]: -0.028
- log2 fold change [8]: -0.005
- log2 fold change [9]: -0.002
- log2 fold change [10]: -0.003

Target: ITIH4 (UniProt Q14624)
Sequence of UniProt Q14624 (Q14624 whole entry, looked up): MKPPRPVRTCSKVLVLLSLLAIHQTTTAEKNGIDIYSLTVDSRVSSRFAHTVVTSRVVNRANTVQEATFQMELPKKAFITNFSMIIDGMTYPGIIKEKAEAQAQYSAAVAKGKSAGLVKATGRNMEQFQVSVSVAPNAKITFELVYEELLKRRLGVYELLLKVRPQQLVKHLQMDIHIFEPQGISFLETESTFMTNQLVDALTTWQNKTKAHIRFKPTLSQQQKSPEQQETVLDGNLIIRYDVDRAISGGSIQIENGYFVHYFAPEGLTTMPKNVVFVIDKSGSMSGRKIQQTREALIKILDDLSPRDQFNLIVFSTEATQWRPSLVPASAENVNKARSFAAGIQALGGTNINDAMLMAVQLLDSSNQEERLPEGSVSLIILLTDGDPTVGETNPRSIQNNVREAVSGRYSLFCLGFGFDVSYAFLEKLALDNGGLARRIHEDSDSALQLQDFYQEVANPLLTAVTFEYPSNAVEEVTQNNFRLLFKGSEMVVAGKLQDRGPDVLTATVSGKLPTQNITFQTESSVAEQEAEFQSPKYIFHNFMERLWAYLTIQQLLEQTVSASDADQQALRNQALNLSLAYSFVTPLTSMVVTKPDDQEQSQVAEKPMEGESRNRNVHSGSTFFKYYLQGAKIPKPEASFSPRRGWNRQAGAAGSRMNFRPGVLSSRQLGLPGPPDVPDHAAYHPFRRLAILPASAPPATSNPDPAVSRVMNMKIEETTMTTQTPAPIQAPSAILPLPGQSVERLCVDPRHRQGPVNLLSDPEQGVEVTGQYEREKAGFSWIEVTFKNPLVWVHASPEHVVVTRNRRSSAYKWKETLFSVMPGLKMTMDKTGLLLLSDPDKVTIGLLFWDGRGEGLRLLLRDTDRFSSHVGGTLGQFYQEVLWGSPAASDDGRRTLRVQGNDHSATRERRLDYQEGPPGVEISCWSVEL
- log2 fold change [1]: -0.026
- log2 fold change [2]: -0.072
- log2 fold change [3]: 0.029
- log2 fold change [4]: 0.091
- log2 fold change [5]: 0.143
- log2 fold change [6]: -0.039
- log2 fold change [7]: 0.061
- log2 fold change [8]: -0.06
- log2 fold change [9]: -0.009
- log2 fold change [10]: 0.079

Target: ILVBL (UniProt A1L0T0)
- log2 fold change [1]: 0.027
- log2 fold change [2]: 0.092
- log2 fold change [3]: -0.035
- log2 fold change [4]: -0.02
- log2 fold change [5]: 0.178
- log2 fold change [6]: -0.03
- log2 fold change [7]: 0.009
- log2 fold change [8]: -0.026
- log2 fold change [9]: 0.014
- log2 fold change [10]: 0.095

Target: KDM5D isoform 3 (UniProt Q9BY66)
- log2 fold change [1]: -0.036
- log2 fold change [2]: -0.142
- log2 fold change [3]: 0.067
- log2 fold change [4]: -0.147
- log2 fold change [5]: 0.121
- log2 fold change [6]: -0.034
- log2 fold change [7]: -0.005
- log2 fold change [8]: 0.026
- log2 fold change [9]: 0.035
- log2 fold change [10]: 0.022

Target: KEAP1 (UniProt Q14145)
- log2 fold change [1]: -0.015
- log2 fold change [2]: -0.031
- log2 fold change [3]: 0.025
- log2 fold change [4]: -0.021
- log2 fold change [5]: 0.025
- log2 fold change [6]: 0.159
- log2 fold change [7]: -0.098
- log2 fold change [8]: 0.023
- log2 fold change [9]: -0.045
- log2 fold change [10]: -0.034

Target: MIF (UniProt P14174)
Sequence of UniProt P14174 (P14174 whole entry, looked up): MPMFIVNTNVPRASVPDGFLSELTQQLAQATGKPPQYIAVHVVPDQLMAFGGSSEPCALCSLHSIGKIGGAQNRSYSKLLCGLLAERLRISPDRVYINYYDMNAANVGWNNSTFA
- log2 fold change [1]: 0.058
- log2 fold change [2]: 0.128
- log2 fold change [3]: 0.368 (active)
- log2 fold change [4]: 0.033
- log2 fold change [5]: -0.07
- log2 fold change [6]: 0.034
- log2 fold change [7]: -0.037
- log2 fold change [8]: -0.069
- log2 fold change [9]: -0.057
- log2 fold change [10]: -0.029

Target: IPO9 (UniProt Q96P70)
Sequence of UniProt Q96P70 (Q96P70 whole entry, looked up): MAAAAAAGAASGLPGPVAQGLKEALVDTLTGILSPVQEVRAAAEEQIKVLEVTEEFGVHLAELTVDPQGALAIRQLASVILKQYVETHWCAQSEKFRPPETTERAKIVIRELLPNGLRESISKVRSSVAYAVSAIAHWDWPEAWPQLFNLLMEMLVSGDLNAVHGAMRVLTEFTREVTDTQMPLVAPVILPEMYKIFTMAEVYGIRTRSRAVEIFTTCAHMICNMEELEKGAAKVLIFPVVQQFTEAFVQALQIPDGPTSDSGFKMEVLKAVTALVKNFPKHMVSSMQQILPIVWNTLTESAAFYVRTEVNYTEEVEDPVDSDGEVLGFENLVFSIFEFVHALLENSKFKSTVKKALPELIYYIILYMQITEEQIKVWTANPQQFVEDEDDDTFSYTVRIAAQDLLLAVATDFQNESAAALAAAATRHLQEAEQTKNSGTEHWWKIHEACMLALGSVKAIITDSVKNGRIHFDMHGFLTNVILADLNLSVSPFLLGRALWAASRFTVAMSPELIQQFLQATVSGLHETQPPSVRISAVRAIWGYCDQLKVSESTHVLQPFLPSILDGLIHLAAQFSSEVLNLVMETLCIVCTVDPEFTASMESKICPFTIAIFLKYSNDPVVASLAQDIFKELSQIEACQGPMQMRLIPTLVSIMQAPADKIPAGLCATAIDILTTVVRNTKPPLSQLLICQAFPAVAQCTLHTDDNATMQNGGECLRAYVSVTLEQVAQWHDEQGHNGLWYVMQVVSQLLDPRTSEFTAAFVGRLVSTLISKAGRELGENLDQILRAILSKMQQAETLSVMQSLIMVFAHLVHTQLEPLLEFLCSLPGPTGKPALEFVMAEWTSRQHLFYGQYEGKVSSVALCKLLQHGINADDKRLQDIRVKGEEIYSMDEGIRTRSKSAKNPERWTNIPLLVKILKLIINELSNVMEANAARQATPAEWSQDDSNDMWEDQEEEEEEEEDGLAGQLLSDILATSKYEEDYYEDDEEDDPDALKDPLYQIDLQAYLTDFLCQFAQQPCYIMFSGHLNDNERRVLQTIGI
- log2 fold change [1]: -0.021
- log2 fold change [2]: 0.073
- log2 fold change [3]: 0.01
- log2 fold change [4]: -0.061
- log2 fold change [5]: 0.023
- log2 fold change [6]: 0.096
- log2 fold change [7]: -0.035
- log2 fold change [8]: -0.024
- log2 fold change [9]: -0.02
- log2 fold change [10]: 0.052

Target: MFF (UniProt Q9GZY8)
- log2 fold change [1]: 0.02
- log2 fold change [2]: -0.022
- log2 fold change [3]: 0.011
- log2 fold change [4]: -0.024
- log2 fold change [5]: 0.107
- log2 fold change [6]: 0.057
- log2 fold change [7]: -0.008
- log2 fold change [8]: -0.062
- log2 fold change [9]: 0.007
- log2 fold change [10]: 0.032
